Source: PubChem BioAssay (National Center for Advancing Translational Sciences (NCATS))
An excerpt weighted towards active compounds, which were near 11% of everything screened.
BAZ2B inh – blocks human BAZ2B | AlphaScreen BAZ2B-H3K14Ac peptide displacement | Potency, µM (series often up to 114 µM), without a hit: top-dose activity change, negative = inhibition, most hits filed as inhibitors | 360,000 tested, 4.4% active; also: % is scaled to controls: 0 for no effect and ±100 for the full control effect; nearly all actives have a fitted effect of over 60% in size
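Complex of BAZ2B and biotin-H3K14Ac (50 nM apiece) forms over 30 min at RT, then faces library compounds up to 110 uM for another 30 min; AlphaScreen beads added, 20 min dark incubation, luminescence read.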
JMJD2A Tudor inh – inhibitors of human JMJD2A Tudor domain | AlphaScreen JMJD2A-Tudor / H3K4me3 peptide binding | AID 504339 | O75164 | Potency, µM (series often up to 114 µM), for inactives: at the highest dose activity change, negative = inhibition, most hits filed as inhibitors | 390,000 tested, 4.4% active; also: % is scaled to controls: 0 for no effect and ±100 for the full control effect; nearly all actives have a fitted effect of over 50% in size
HP1b binding inh – inhibitors of HP1-beta chromodomain binding to methylated histone tails. AlphaScreen HP1-beta / biotin-H3K9me3 peptide binding. AID 540317. 390,000 tested, 0.56% active. P83916. Potency, µM (doses to about 114 µM), for the others: at the highest dose activity change, negative = inhibition, most hits filed as inhibitors; also: nearly all actives have a fitted effect of over 70% in size
Target sequence (P83916 whole entry, looked up): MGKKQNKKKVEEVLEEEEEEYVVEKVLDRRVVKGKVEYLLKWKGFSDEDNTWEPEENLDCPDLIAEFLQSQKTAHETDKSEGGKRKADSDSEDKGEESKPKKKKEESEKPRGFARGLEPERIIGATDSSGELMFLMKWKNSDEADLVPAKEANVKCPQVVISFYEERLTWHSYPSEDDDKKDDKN
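Compound inhibition of the preformed complex between 50 nM HP1-beta and 50 nM biotinylated H3K9me3 peptide was read by AlphaScreen. Buffer was PBS pH 7.4 with 0.01% Tween-20. Incubations ran 30 min at room temperature, with 10 ug/mL donor/acceptor beads.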
L3MBTL1 inh – L3MBTL1 (human) inhibition. AlphaScreen L3MBTL1–H3K9me1 peptide binding. Potency, µM (highest dose often 57.1 µM), for the others: top-dose activity, negative = inhibition, hits mostly inhibitors. 230,000 tested, 0.66% active. AID 485360; also: % is scaled to controls: 0 for no effect and ±100 for the full control effect; nearly all actives have a fitted effect of over 60% in size
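AlphaScreen assay: L3MBTL1 (50 nM final) was preincubated 30 min at room temperature with biotinylated H3(1-15)K9me1 peptide (75 nM final), then 30 min with library compounds; streptavidin donor and nickel chelate acceptor beads (10 ug/mL final) added, 30 min dark.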
G9a block – blocks human histone lysine methyltransferase G9a; Q96KQ7; G9a H3K9 monomethylation, AlphaScreen, 2 h; Potency, µM (top dose mostly 102 µM), without a hit: at the top dose activity, negative = inhibition, most hits filed as inhibitors; 350,000 tested, 8.8% active; AID 504332; also: % is scaled to controls: 0 for no effect and ±100 for the full control effect; nearly all actives have a fitted effect of over 75% in size
Target sequence (Q96KQ7 913-1193 limits assumed): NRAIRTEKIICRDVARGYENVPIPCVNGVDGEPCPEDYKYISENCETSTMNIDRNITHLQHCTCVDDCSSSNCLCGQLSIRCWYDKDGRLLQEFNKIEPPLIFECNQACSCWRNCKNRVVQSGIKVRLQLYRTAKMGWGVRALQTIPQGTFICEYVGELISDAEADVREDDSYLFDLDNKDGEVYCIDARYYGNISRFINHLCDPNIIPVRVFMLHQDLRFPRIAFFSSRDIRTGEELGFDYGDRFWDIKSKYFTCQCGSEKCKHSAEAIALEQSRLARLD
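Readings reflect AlphaScreen signal from monomethyl-H3K9 antibody detection. HMT at 20 nM; substrate b-H3K9 500 nM; cofactor SAM 20 uM; 2 h RT reaction; compounds tested as titrations in qHTS with 15 min preincubation.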
Numbers without * were called inactive; [ ] = remark or other dose. Calls follow the shape of the dose curve; as a rule, active = well fitted inhibition curve with a large enough effect; inconclusive = small, poorly fitted or top-dose-only effect; inactive = no such curve, though single readings can be large or run the other way. Potency is read from the fitted curve at half-maximal effect.

How did CCCc1cc(-c2n[nH]c(=S)n2CC(C)C)cs1 do in these assays?
BAZ2B inh: -30%; JMJD2A Tudor inh: 79µM*; HP1b binding inh: -2%; L3MBTL1 inh: 1%; G9a block: 2µM*

What do the screens show for `Cc1nn(Cc2ccc(C(=O)N3c4ccc(F)cc4CCC3C)o2)c(C)c1Br` (centres undefined)?
BAZ2B inh: -26%; JMJD2A Tudor inh: -26%; HP1b binding inh: 25%; G9a block: 50µM*

What do the screens show for `COC(=O)[C@H]1C[C@H](O)CN1S(=O)(=O)c1ccc(Br)cc1F`?
JMJD2A Tudor inh: -12%; HP1b binding inh: 83%; L3MBTL1 inh: 2%

What do the screens show for `O=C(COC(=O)c1ccccc1O)NCCCc1ccccc1`?
BAZ2B inh: 20%; JMJD2A Tudor inh: 79µM*; HP1b binding inh: 4%; G9a block: -32%

What do the screens show for `CN(C)c1ccc(N=Nc2ccccc2C(=O)OCC(=O)N(C)C2CCCCC2)cc1`?
BAZ2B inh: 8.9µM*; JMJD2A Tudor inh: inconclusive; HP1b binding inh: -24%; L3MBTL1 inh: 28µM*; G9a block: 20µM*

Results for Cc1cccc(C)c1Nc1nnc(SCc2cc([N+](=O)[O-])cc3c2OCOC3)s1 ?
BAZ2B inh: inconclusive; JMJD2A Tudor inh: -32%; HP1b binding inh: 21%; G9a block: 50µM*

How did CCSc1nc2ccccc2n1S(=O)(=O)c1ccccc1 do in these assays?
BAZ2B inh: 5%; JMJD2A Tudor inh: -21%; HP1b binding inh: 34%; L3MBTL1 inh: 6%; G9a block: 50µM*

How did O=C(/C=C/c1ccco1)Nc1nc(-c2ccccc2)cs1 do in these assays?
BAZ2B inh: inconclusive; JMJD2A Tudor inh: -11%; HP1b binding inh: -1%; L3MBTL1 inh: -8%; G9a block: inconclusive

What do the screens show for `CCCn1c2c(c(=N)c3c1CCC3)CCC2`?
BAZ2B inh: inconclusive; JMJD2A Tudor inh: -6%; HP1b binding inh: 7%; L3MBTL1 inh: -10%; G9a block: 50µM*

How did CC1(C)CC(=O)c2cc(-c3nc(-c4ccc(Cl)cc4)cs3)c(=O)n(-c3cccc(F)c3)c2C1 do in these assays?
BAZ2B inh: 17%; JMJD2A Tudor inh: 28%; HP1b binding inh: 53%; G9a block: -48%[59 µM]

What do the screens show for `O=C(NC1CCN(C(=S)NCCc2ccccc2)CC1)C1CC1`?
BAZ2B inh: inconclusive; JMJD2A Tudor inh: -5%; HP1b binding inh: 70%; L3MBTL1 inh: 5%; G9a block: 10µM*

How did CCCn1c(/C=C/c2cc[n+](C)cc2)nc2ccccc21 do in these assays?
BAZ2B inh: inconclusive; JMJD2A Tudor inh: inconclusive; HP1b binding inh: 12%; L3MBTL1 inh: 5%; G9a block: 40µM*

What do the screens show for `Cc1cccc(NS(=O)(=O)c2c(C(=O)N3CCOCC3)c(C)n(C)c2C)c1C`?
BAZ2B inh: -15%[57.1 µM]; JMJD2A Tudor inh: -25%; HP1b binding inh: -1%; G9a block: -3%

What do the screens show for `c1cncc(N=c2scc(-c3cccc4ccccc34)n2CCCn2ccnc2)c1`?
BAZ2B inh: 10µM*; JMJD2A Tudor inh: 35µM*; HP1b binding inh: inconclusive; L3MBTL1 inh: inconclusive; G9a block: inconclusive

What do the screens show for `CC(C)(C)n1nnnc1C(c1cccnc1)N1CCOCC1` (centres undefined)?
BAZ2B inh: -12%; JMJD2A Tudor inh: -16%; HP1b binding inh: 45%; L3MBTL1 inh: -5%; G9a block: -3%

What do the screens show for `O=C(Cn1ncc2c3ccccc3n(Cc3cccc(Cl)c3)c2c1=O)N1CCCCC1`?
BAZ2B inh: -17%; JMJD2A Tudor inh: -24%; HP1b binding inh: 22%; G9a block: -22%[59 µM]

What do the screens show for `CC(=O)C1=C(O)C(=O)N(c2ccc(S(=O)(=O)Nc3nccs3)cc2)C1c1ccc([N+](=O)[O-])cc1` (centres undefined)?
BAZ2B inh: inconclusive; JMJD2A Tudor inh: -28%; HP1b binding inh: -10%; G9a block: 79µM*

How did COc1ccc(-c2cnc(SCC(=O)Nc3nc(C(C)(C)C)cs3)n2Cc2ccco2)cc1 do in these assays?
BAZ2B inh: inconclusive; JMJD2A Tudor inh: inconclusive; HP1b binding inh: inconclusive; L3MBTL1 inh: -4%[11.4 µM]; G9a block: inconclusive

Results for CC(C)(C)c1cc(CN(CCO)CCO)c(O)c(C(C)(C)C)c1 ?
BAZ2B inh: -18%; JMJD2A Tudor inh: -31%; HP1b binding inh: 33%; L3MBTL1 inh: -2%

What do the screens show for `CCc1ccc(/C=N/Nc2nn[nH]n2)cc1`?
BAZ2B inh: inconclusive; JMJD2A Tudor inh: inconclusive; HP1b binding inh: 28%; L3MBTL1 inh: -12%; G9a block: 10µM*

How did O=C(Nc1nnc(-c2ccccc2Cl)o1)c1ccco1 do in these assays?
BAZ2B inh: 79µM*; JMJD2A Tudor inh: 79µM*; HP1b binding inh: 13%; L3MBTL1 inh: 2%; G9a block: inconclusive

What do the screens show for `COc1ccc(-c2ccc(SCC(=O)N3CCCC3)nn2)cc1OC`?
BAZ2B inh: 4%; JMJD2A Tudor inh: -1%; HP1b binding inh: 25%; L3MBTL1 inh: -4%; G9a block: inconclusive

What do the screens show for `Cc1c(N2CCCC2)cc2c(c1NC(=O)c1ccccc1Cl)C(C)(C)CC2(C)C`?
BAZ2B inh: -37%; JMJD2A Tudor inh: -34%; HP1b binding inh: 6%; L3MBTL1 inh: -22%; G9a block: 28µM*

Results for CCOc1cc(C(=O)OCc2cc(=O)n3c(C)csc3n2)cc(OCC)c1OCC ?
BAZ2B inh: -4%; JMJD2A Tudor inh: -2%; HP1b binding inh: 26%; G9a block: 3%[59 µM]

What do the screens show for `O=C1C=C(O)c2[nH]c(=O)ccc2C1=O`?
JMJD2A Tudor inh: 10µM*; HP1b binding inh: -10%

Results for O=C(NCc1ccccc1Cl)c1ccc2c(c1)ncn2-c1cccc(F)c1 ?
BAZ2B inh: -6%; JMJD2A Tudor inh: -5%; HP1b binding inh: -4%; G9a block: -6%[59 µM]

Results for COc1ccc(Br)cc1/C=N/N1CCN(Cc2ccccc2Cl)CC1 ?
BAZ2B inh: inconclusive; JMJD2A Tudor inh: 40µM*; HP1b binding inh: -26%; L3MBTL1 inh: 8%[2.29 µM]; G9a block: 11%[0.501 µM]

How did CCCC(=O)Nc1nnc(SCc2cc(=O)n3cccc(C)c3n2)s1 do in these assays?
BAZ2B inh: 1%; JMJD2A Tudor inh: -6%; HP1b binding inh: 27%[57 µM]; G9a block: 1%[59 µM]

What do the screens show for `Cc1cc(C)c(S(=O)(=O)N2CCC(n3c(C(F)(F)F)nc4cccnc43)CC2)c(C)c1`?
BAZ2B inh: 3%; JMJD2A Tudor inh: -12%; HP1b binding inh: 14%; G9a block: 5%[59 µM]

How did Cc1ccc(C)c(N2C(=N)S/C(=C\c3ccc(-c4ccccc4C(=O)O)o3)C2=O)c1 do in these assays?
BAZ2B inh: 20µM*; JMJD2A Tudor inh: 32µM*; HP1b binding inh: -38%; L3MBTL1 inh: inconclusive; G9a block: 2.2µM*

Results for CN(C)CCNc1ccc(CO)c2sc3ccc(O)cc3c(=O)c12 ?
JMJD2A Tudor inh: 50µM*; HP1b binding inh: 71µM*

Results for Cc1ccc(-n2nc(C)c(C(=O)NCCCN3CCN(c4ccc(F)cc4)CC3)c2-n2cccc2)cc1 ?
BAZ2B inh: 40µM*; JMJD2A Tudor inh: 45µM*; HP1b binding inh: -24%; G9a block: inconclusive
